Source: PubChem BioAssay
Only some compounds are listed: those with a hit (about 3.1% of all), similar ones and a draw of the others.
MITF TRPM1 HTS: activators of MITF-driven TRPM1 promoter reporter, primary screen, cell-based, SK-MEL-5, luciferase, single point | SK-MEL-5 TRPM1-promoter luciferase, 24 h; % of positive control, neutral wells = 0 | activation, % at 12.5 µM | 0.75% of 300,000 active;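 active = mean activation of at least 80% with every replicate also reaching 80%; inconclusive = mean reaches 80% but some replicate falls short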;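 also: 0% = neutral control wells and 100% = parthenolide positive control wells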
esBAF inh: Bmi1 luciferase reporter increase in mESCs, primary screen, esBAF inhibitor project, mouse ES cells, Bmi1 luciferase knock-in, single point; reporter increase, % at 12.5 µM; 2% of 350,000 active; 24 h; 100% = twice the neutral-well signal; in the data active = activation above about 40%; inconclusive = no clear call, values can overlap the other calls;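 also: 0% = median of the plate's neutral control wells and 100% = double that signal; a rise in the Bmi1 reporter signal indicates esBAF inhibition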
Wnt act: Wnt/beta-catenin pathway activators, primary screen, cell-based, plate reader, single point; Wnt/beta-catenin reporter cell assay, activator; activation, % at 9.35 µM; 1.2% of 300,000 active; in the data active = activation above about 30%, passing the limit was not always enough; inconclusive = no clear call, values can overlap the other calls;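 also: 0% = neutral control wells and 100% = positive control wells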
C2C12 statin: suppressors of statin myotoxicity in C2C12 myotubes, primary screen, cell-based, single point, plate reader. rescue of ATP level, % at 7.49 µM. C2C12 myotubes + simvastatin, ATP luminescence, 48 h; scaled: DMSO 0, geranylgeraniol control 100. 0.78% of 330,000 active;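 active = mean ATP rescue above about 67%, or every replicate alone reaching that limit, limit read from the data, passing the limit was not always enough; inconclusive = no clear call, values can overlap the other calls; inactive = mean under the limit and some replicate under it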;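 also: myotubes were challenged with 10 µM simvastatin during compound exposure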
Rtt109 Vps75: inhibitors of C. albicans Rtt109/Vps75 HAT, primary screen, biochemical, ThioGlo CoA-SH fluorescence, plate reader | Histone acetyltransferase RTT109 (Candida albicans (strain SC5314 / ATCC MYA-2876)), … | purified Rtt109/Vps75, 4 h | inhibition, % at 34.9 µM | 0.16% of 330,000 active;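 active = inhibition of at least 50% in every replicate; inconclusive = best replicate reaches 50% inhibition but some replicates fall short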
Target sequence (Q5AAJ8 whole entry, looked up): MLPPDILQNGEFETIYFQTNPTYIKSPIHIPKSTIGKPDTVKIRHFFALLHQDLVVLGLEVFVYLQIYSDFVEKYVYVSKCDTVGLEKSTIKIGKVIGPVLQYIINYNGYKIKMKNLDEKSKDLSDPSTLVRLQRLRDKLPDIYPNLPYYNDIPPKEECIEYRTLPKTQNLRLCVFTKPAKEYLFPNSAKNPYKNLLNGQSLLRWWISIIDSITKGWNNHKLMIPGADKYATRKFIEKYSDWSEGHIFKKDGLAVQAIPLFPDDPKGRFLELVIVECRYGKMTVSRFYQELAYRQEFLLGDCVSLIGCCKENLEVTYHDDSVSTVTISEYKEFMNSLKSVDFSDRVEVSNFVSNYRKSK
Active calls of the source: *; ? = inconclusive; / = no result shown.

SMILES	MITF TRPM1 HTS	esBAF inh	Wnt act	C2C12 statin	Rtt109 Vps75
COc1ccccc1CNC(=O)C[C@@H]1C[C@H]2c3cc(NC(=O)NC4CCCC4)ccc3O[C@H]2[C@H](CO)O1	/	2	/	-2	/
COc1ccc(NC(=O)COC(=O)C23CC4CC(CC(O)(C4)C2)C3)cc1Cl	86*	10	39*	-7	-12
CCc1nnc(NC(=O)c2ccc(COc3ccccc3Cl)o2)s1	/	-5	0	1	-7
C[C@H]1CN([C@@H](C)CO)S(=O)(=O)c2ccc(-c3ccccc3)cc2O[C@@H]1CN(C)S(C)(=O)=O	/	3	/	33	/
CC1(C)CNC(=O)c2sc(N3CCCCC3)nc2C1	/	15	/	/	/
CC(C)C(=O)NNc1nc2ccccc2s1	78	92*	16	15	/
Fc1ccccc1Cn1nnc2c(NCCc3ccccn3)ncnc21	17	48*	/	1	-10
COc1ccc(C(=O)c2c3ccccc3[n+]([O-])n2Cc2ccc(C(N)=O)cc2)cc1	-1	19	0	-7	9
Cc1ccc(NS(=O)(=O)c2ccc(C)c(C(=O)N3CCN(C)CC3)c2)cc1	-1	-5	/	123*	-5
O=C(C[C@H]1C[C@H]2c3cc(NC(=O)Cc4ccncc4)ccc3O[C@H]2[C@@H](CO)O1)NCc1ccncc1	/	0	/	2	/
COc1ccc(-c2csc(NC(=O)CSc3nc(C)cs3)n2)cc1	/	28	/	-2	-9
COc1ccc(S(=O)(=O)Nc2ccc3c(c2)C(=O)N([C@@H](C)CO)C[C@H](C)[C@@H](CN(C)S(=O)(=O)c2cccs2)OCCCC[C@@H](C)O3)cc1	/	-1	/	79*	/
Cn1cccc1C(=O)Nc1ccc(N2CCOCC2)cc1	33	-22	38*	-7	-2
COC(=O)c1cc(NC(=O)c2ccccc2)c(=O)oc1C	2	/	-2	/	-2
O=C(NC12CC3CC(CC(C3)C1)C2)c1ccccc1	-4	-8	-12	0	4
Cc1ccc(S(=O)(=O)N(C)C[C@H]2Oc3c(NC(=O)Nc4ccccc4)cccc3C(=O)N([C@@H](C)CO)C[C@H]2C)cc1	/	3	/	123*	/
COc1ccc(C(=O)Cc2cc3ccccc3oc2=O)cc1	121*	56*	10	-1	/
CC(=O)N/N=C\c1cccc(OC/C=C/c2ccccc2)c1	16	38	18	8	?
O=C(NCc1nnnn1-c1ccc(F)cc1)c1ccc2ccccc2c1	/	-12	3	-21	/
COc1cccc(Nc2nc(-c3cccnc3)cs2)c1	81*	?	17	-41	-7
O=C(c1cccc(COc2cccc3ccccc23)c1)N1CCCC1	/	74*	?	-28	3
CCOC(=O)C1(Cc2ccccc2)CCCN(C(=O)C=C(C)C)C1 (stereo not given)	88*	60*	4	7	0
CCN(/C=N/c1sc2c(c1C#N)CCCCC2)CC	60	/	/	/	-7
O=C(C[C@@H]1C[C@H]2c3cc(NS(=O)(=O)c4ccc(F)cc4)ccc3O[C@H]2[C@H](CO)O1)NCc1cccc(F)c1	/	19	/	9	/
O=C(Nc1cccc(-c2cn3c(n2)SCC3)c1)c1ccc2ccccc2n1	63	60*	41*	3	3
SMILES	MITF TRPM1 HTS	esBAF inh	Wnt act	C2C12 statin	Rtt109 Vps75
CO[C@H]1CN(C)C(=O)c2cc(NC(=O)C3CC3)ccc2OC[C@H](C)N(C(=O)CN2CCOCC2)C[C@H]1C	/	-2	/	1	/
CC(O)(c1ccccc1)c1nc(-c2ccc(Cl)cc2)cs1 (stereo not given)	/	5	0	-2	/
CC(=O)N/N=C\c1ccccc1OC/C=C/c1ccccc1	?	70*	42*	-15	-2
CCC(c1nc2ccccc2c(=O)n1CCN1CCOCC1)N1C(=O)c2ccccc2C1=O (stereo not given)	0	-5	-3	141*	8
CNC(=O)C[C@H]1CC[C@H]2[C@H](COc3ccc(NC(=O)Nc4cccc(Cl)c4)cc3C(=O)N2C)O1	/	-2	/	9	/
COC(=O)N/N=C\c1ccc(OC/C=C/c2ccccc2)cc1	71	/	8	/	0
O=C(NCc1ccc(F)cc1)[C@@H]1[C@@H](CO)[C@@H]2Cn3c(cccc3=O)[C@H]1N2	/	0	/	6	/
COc1cccc(NC(=O)NCc2ccccn2)c1	3	-5	37*	0	6
C[C@]12CC[C@@H]3c4cc(O)c(O)cc4CC[C@H]3[C@@H]1CC[C@@H]2O	3	4	-7	-25	123*
COc1ccc(N2CCN(c3ncnc4scc(-c5ccc(C)cc5)c34)CC2)cc1	5	-6	-8	-14	52*
O=C(CSc1nnc(-c2ccncc2)n1Cc1ccco1)Nc1ccccc1Cl	8	/	-2	/	-4
Cc1cccc(OCCCCc2c(C)n[nH]c2C)c1C	0	3	-2	103*	-6
Cc1cccc(C)c1NC(=O)c1nc(S(=O)(=O)Cc2ccccc2)ncc1Cl	-87	-55	-13	135*	?
CN(Cc1cc(-c2ccccc2)on1)C(=O)c1cc(COc2c(F)cccc2F)on1	50	54*	1	-42	-15
CO[C@H]1CN(C)C(=O)c2cc(NC(C)=O)ccc2OC[C@@H](C)N(C(=O)c2cnccn2)C[C@H]1C	/	-3	/	-5	/
O=C1/C(=C/c2ccc(F)cc2)SC(=S)N1CC(=O)N1CCCCC1c1cccnc1 (stereo not given)	-12	0	4	0	53*
O=[N+]([O-])c1ccc(NN=Cc2ccccc2)nc1	148*	/	50*	/	-2
CC(=O)N[C@H]1CC[C@@H](CCNC(=O)C2CC2)O[C@@H]1CO	/	-5	/	-5	/
CC(=O)c1cccc(NC(=O)c2cc(-c3ccco3)on2)c1	30	23	1	-2	11
C[C@H](CO)N1C[C@H](C)[C@H](CN(C)S(=O)(=O)c2cccs2)Oc2ccc(NC(=O)Nc3cccc4ccccc34)cc2CC1=O	/	8	/	18	/
Cc1nnc(SCC(=O)c2ccc(Cl)cc2)n(N)c1=O	14	/	43*	/	0
CC(C)Cc1cc(C(=O)NCc2cccs2)no1	54	65*	?	-4	3
C[C@H](CO)N1C[C@H](C)[C@H](CN(C)C(=O)Nc2ccccc2)Oc2c(NS(C)(=O)=O)cccc2C1=O	/	3	/	40	/
O=C(c1ccco1)N1N=C(c2ccccc2O)CC1c1cccs1 (stereo not given)	/	-6	-4	70*	/
Cc1cccc(NC(=O)c2cc3ccccc3o2)c1	28	63*	42*	/	5
CN(C)c1ccnc(NCc2ccccc2)c1C#N	/	3	10	-4	-9
